Reference: publication PMC4336329 (PLoS ONE, 2015)
The whole screen tested about 310,000 compounds, of which about 14,000 (4.5%) showed an effect of 50% or more. Effects have a minus sign here. The entries come from a sample that favours strong results as a whole.

Biological target: human ether-à-go-go-related gene (hERG) potassium channel (human, UniProt Q12809)
Assay: primary screen, population patch clamp on CHO cells stably expressing hERG; higher = less effect of the substance
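Further: peak tail current of the secondary pulse compared with the same well before compound.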

Chain of human ether-à-go-go-related gene (hERG) potassium channel (Q12809 whole entry, looked up): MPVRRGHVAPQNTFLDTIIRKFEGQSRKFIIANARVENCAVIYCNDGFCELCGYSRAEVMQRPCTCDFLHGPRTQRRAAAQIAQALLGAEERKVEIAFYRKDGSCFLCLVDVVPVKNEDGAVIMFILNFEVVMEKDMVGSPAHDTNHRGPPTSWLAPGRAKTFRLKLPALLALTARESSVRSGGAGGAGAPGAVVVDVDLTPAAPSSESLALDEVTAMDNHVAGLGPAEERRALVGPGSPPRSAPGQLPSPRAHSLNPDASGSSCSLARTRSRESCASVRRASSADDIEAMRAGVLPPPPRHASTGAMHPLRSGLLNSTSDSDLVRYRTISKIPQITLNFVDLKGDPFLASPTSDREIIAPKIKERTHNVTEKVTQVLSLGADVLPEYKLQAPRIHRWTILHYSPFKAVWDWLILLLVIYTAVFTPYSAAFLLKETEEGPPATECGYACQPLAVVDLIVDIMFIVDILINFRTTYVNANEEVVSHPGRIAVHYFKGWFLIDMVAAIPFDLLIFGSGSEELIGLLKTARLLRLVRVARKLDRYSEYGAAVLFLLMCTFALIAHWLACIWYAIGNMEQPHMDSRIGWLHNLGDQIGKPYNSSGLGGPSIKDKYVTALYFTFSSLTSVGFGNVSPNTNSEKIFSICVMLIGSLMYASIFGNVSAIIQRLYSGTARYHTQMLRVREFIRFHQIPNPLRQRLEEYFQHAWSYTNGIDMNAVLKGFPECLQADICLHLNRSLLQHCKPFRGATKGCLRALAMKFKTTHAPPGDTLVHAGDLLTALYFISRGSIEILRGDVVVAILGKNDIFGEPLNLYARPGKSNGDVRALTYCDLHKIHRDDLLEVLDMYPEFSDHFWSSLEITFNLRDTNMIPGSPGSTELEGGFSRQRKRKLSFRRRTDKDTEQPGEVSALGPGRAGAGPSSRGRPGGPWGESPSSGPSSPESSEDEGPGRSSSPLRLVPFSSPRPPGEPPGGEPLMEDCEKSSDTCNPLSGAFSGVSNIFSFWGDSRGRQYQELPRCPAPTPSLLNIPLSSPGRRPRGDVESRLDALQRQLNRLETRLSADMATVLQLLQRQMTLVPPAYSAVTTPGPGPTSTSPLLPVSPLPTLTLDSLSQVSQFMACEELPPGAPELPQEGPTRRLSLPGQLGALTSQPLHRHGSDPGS

| SMILES | hERG current change (%, negative = inhibition) at 10uM [%] |
| --- | --- |
| CCOCCCNS(=O)(=O)c1ccc(NC(=O)N2c3ccccc3Sc3ccccc32)cc1 | 3.13 |
| O=C(CSc1nncn1-c1ccccc1)Nc1c(F)cccc1F | 3.19 |
| O=C(c1ccc(-c2ccccc2)c(F)c1)C1CCCN(C(=O)c2cncs2)C1 (centres unmarked) | -18.4 |
| COC(=O)c1nc2n(n1)C(c1ccc([N+](=O)[O-])cc1)C(C(=O)Nc1ccc(Cl)cc1)=C(C)N2 (centres unmarked) | 13.5 |
| Brc1ccc(OCCOCCN2CCOCC2)cc1 | -9 |
| O=c1[nH]c(=S)n(-c2ccccc2)c(O)c1/C=N/N1CCOCC1 | -2.11 |
| COc1ccc(C(=O)N/C(=C\c2ccc3c(c2)OCO3)C(=O)NCCc2nc3ccccc3[nH]2)cc1 | -39.4 |
| CNC(=O)C1CC(=O)N(Cc2ccc(OC)c(OC)c2)C(=Nc2ccc(OC)cc2)S1 (centres unmarked) | -6.01 |
| CCOCCCn1c(SCC(=O)NCc2ccco2)nc2c(sc3ccccc32)c1=O | -27.6 |
| CN1CCN(C(=S)Nc2ccc([N+](=O)[O-])cc2)CC1 | -23.1 |
| CCOc1ccc(N/C(=N/c2nc(C)cc(C)n2)NC(C)=O)cc1 | -12.2 |
| O=C(CN1CCN(S(=O)(=O)c2ccc(Br)cc2)CC1)Nc1ccc(F)cc1 | -67.8 |
| O=C1CCc2cc(S(=O)(=O)N3CCCC3C(=O)NC3CCCCCCC3)ccc2N1 (centres unmarked) | -50.3 |
| COc1ccc2cc(-c3ccccc3)c(=O)oc2c1 | 18 |
| CCOc1ccc(C(=O)Nc2nnc(SCC(=O)NCC3CCCO3)s2)cc1OCC (centres unmarked) | 9.52 |
| CC12CCC(C(=O)Nc3ccccc3Br)(C/C1=N\O)C2(C)C (centres unmarked) | 4.44 |
| CN1CCN(c2ccc(S(=O)(=O)N3CCCCC3)cc2NC(=O)c2ccc3ccccc3c2)CC1 | -40.4 |
| COc1ccc(CCNC(=O)c2ccccc2OCc2c(C)noc2C)cc1 | -26.4 |
| CN(Cc1ccccc1)S(=O)(=O)c1ccc(Cl)c(C(=O)O)c1 | 9.33 |
| COc1ccc(CCN=C(N)NS(=O)(=O)c2ccccc2)cc1OC | 19.5 |
| CCOn1c(=O)c(-c2ccccc2)[n+]([O-])c2ccccc21 | 1.67 |
| Cc1ccc(NC(=S)NC2CCN(Cc3ccccc3)CC2)c(C)c1 | -12.9 |

| SMILES | hERG current change (%, negative = inhibition) at 10uM [%] |
| --- | --- |
| COc1cc(-c2[nH]ncc2CN2CCN(Cc3cccs3)CC2)cc(OC)c1OC | -50.3 |
| COCCNC(=O)c1cccc(OC2CCN(Cc3ccc(F)c(OC)c3)CC2)c1 | -16.2 |
| CCc1nnc(NC(=O)CSc2nnnn2-c2cccc(C(=O)OC)c2)s1 | 8.39 |
| COC(=O)[C@H](C)NC(=O)NCc1ccccc1 | 1.58 |
| COc1ccc(-n2c(/C=C/c3ccc4c(c3)OCO4)nc3ccccc3c2=O)cc1 | -55.3 |
| COc1ccc(-n2c(/C=C/c3ccc(O)cc3)nc3ccccc3c2=O)cc1 | -21.6 |
| Cc1cc(C)nc(Nc2nc(-c3ccccc3)cs2)n1 | 16.4 |
| Cc1cccc(OCC(=O)Nc2ccc3c(c2)nc(CN2CCCCC2)n3C)c1.Cl | -25.3 |
| CCn1c(SCC(=O)Nc2cc(NC(C)=O)ccc2OC)nnc1-c1ccccn1 | 4.03 |
| c1ccc(Cn2nnnc2C(c2ccccc2)N2CCN(c3nc4ccccc4s3)CC2)cc1 (centres unmarked) | -11.7 |
| CN(C)C1=NCCN1CCc1ccc(F)cc1 | -9.03 |
| CC(NC(=O)Cc1ccc(NS(=O)(=O)c2cccc(C(F)(F)F)c2)cc1)c1ccccn1 (centres unmarked) | -7.55 |
| CCOC(=O)CNC(=O)CSc1nc2cccnc2n1C | 7.54 |
| CCn1c(SCC(=O)Nc2nc(C)c(C)s2)nnc1-c1cccs1 | -73.4 |
| O=C(Cn1ncc2c3ccccc3n(Cc3ccccc3)c2c1=O)NCCCN1CCOCC1 | -45.2 |
| O=C(CCOc1ccccc1)Nc1ccnn1C1CCN(Cc2ccccc2)CC1 | -50 |
| CCCCn1c(SCc2nc3ccccc3s2)nc2ccccc2c1=O | -54.7 |
| O=C(c1nc2ccccn2c1CN1CCCC(OCc2ccccc2)C1)N1CCCC1 (centres unmarked) | -44.8 |
| Cc1c(C(=O)N2CCCCCC2)c(S(=O)(=O)Nc2cccc(F)c2)c(C)n1C | 9.56 |
| O=C1NC(=O)/C(=C\c2ccc(Br)o2)S1 | 21 |
| Cn1nccc1C(=O)NC1CC(C)(C)Cc2c1cnn2-c1ccc(F)cc1 (centres unmarked) | -61.4 |
| O=C(C1=C[C@H](c2ccccc2)C[C@H](OCc2ccc(CO)cc2)O1)N1CCN(Cc2ccc3c(c2)OCO3)CC1 | -39.5 |
